Anesthetic bind – candidate novel general anesthetic via apoferritin binding. apoferritin/1-aminoanthracene competitive binding, fluorescence. Potency, µM (top dose mostly 77.5 µM), for the others: top-dose activity change, negative = displacement, usual class: inhibitors. actives 0.074% (n = 350,000). AID 485281; further: on the % scale 0 is the no-effect control and ±100 the full control effect; nearly all actives have a fitted effect of over 20% in size
Target sequence (P02791 2-175 limits assumed): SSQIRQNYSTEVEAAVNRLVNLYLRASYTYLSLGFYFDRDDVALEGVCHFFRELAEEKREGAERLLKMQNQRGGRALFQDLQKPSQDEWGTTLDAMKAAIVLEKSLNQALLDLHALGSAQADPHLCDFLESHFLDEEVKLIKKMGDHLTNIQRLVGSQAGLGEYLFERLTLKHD
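Read-out: endpoint 1-AMA fluorescence, excitation 380 nm and emission 535 nm, after compounds sit 10 min at room temperature with 10 uM horse-spleen apoferritin in 50% saturated 1-AMA/PBS. Values come from four-parameter Hill fits.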
ATXN viability – reduces viability in counter-screen for ATXN expression inhibitors; actives 0.49% (n = 400,000); Potency, µM (highest dose often 56.7 µM), hits mostly cytotoxic; S2 cells (HEK-293 line with an ATXN2-luciferase reporter) viability, CellTiter-Fluor protease fluorescence, 24 h; AID 651635; further: nearly all actives have a fitted effect of over 40% in size
ATXN2 expr inh – reduces ATXN2 reporter expression in HEK-293 cells; AID 1745845; HEK-293 ATXN2-luciferase reporter, luminescence, 24 h; Potency, µM (top dose mostly 57 µM), without a hit: at the top dose activity change, negative = inhibition, actives largely listed as inhibitors; actives 0.72% (n = 360,000); further: on the % scale 0 is the no-effect control and ±100 the full control effect; nearly all actives have a fitted effect of over 55% in size
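ATXN2-luciferase reporter cells (luciferase flanked by upstream and downstream ATXN2 gene portions) were treated 24 h at 37 °C with compounds at up to 57 uM. SteadyGlo luminescence gave expression; GF-AFC fluorescence gave viability.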
HepG2 viability – kills HepG2 cells in TGF-b inhibitor counter-screen; AID 588856; actives 0.76% (n = 410,000); HepG2 CAGA-GFP viability, ATP luminescence, 18 h; Potency, µM (titrated, usually from 46.1 µM), for inactives: top-dose activity change, negative = cytotoxicity, actives largely listed as cytotoxic
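HepG2 CAGA-GFP cells (1000/well, DMEM with 1% FBS) received compound, then TGF-beta at 500 pg/mL final, and were incubated 18 hours at 37 degrees C. Viability was read by CellTiter-Glo luminescence. Media-only wells were set as complete cell-killing and DMSO as no toxicity.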
TGFb SMAD3 inh – TGF-b pathway inhibition; HepG2 CAGA-GFP TGF-b/SMAD3 reporter, GFP fluorescence, 18 h; TGF-beta stimulated, 500 pg/mL final; Potency, µM (highest dose often 46.1 µM), for the others: top-dose activity, negative = inhibition, usual class: inhibitors; actives 1.2% (n = 410,000); further: on the % scale 0 is the no-effect control and ±100 the full control effect; nearly all actives have a fitted effect of over 65% in size
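Read-out: total well GFP (ex488/em500-530) summed from mean per-cell fluorescence. Cells: HEPG2 CAGA-GFP, 1% FBS DMEM, 18 h at 37 degrees C with 500 pg/mL final TGF-beta. Unstimulated wells served as the full-inhibition control; stimulated DMSO wells = 0%.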
An asterisk follows results filed as active; i = inactive; ? = inconclusive; nt = not tested or not shown; [ ] = dose if it differs, or a comment. Rows were chosen to be rich in hits. Some 2.4% of all compounds tested hit in one or more screens of this group. The call rests on the fitted dose curve; in most records, active means well fitted curve in the direction sought with a large enough effect; inconclusive means small, poorly fitted or top-dose-only effect, or another doubt; inactive means no such curve, though single readings can be large; an effect the other way counts as inactive or inconclusive. Potency means the concentration at half of the fitted maximal effect.

SMILES | Anesthetic bind | ATXN viability | ATXN2 expr inh | HepG2 viability | TGFb SMAD3 inh
CC(C)(C)N1C(=O)[C@H]2[C@H]3[C@H](O)[C@H](O)C/C(=N/NC(=O)OCc4ccccc4)[C@H]3CC[C@@H]2C1=O | -2.6%[15.3 µM] | nt | nt | nt | nt
CCCCCCCCCn1c2c(c(=N)c3c1CCC3)CCC2 | -18.9% | ? | 2µM* | -72.3% | 4.47µM*
O=C(c1ccc(Cl)cc1)N(Cc1ccco1)Cc1ccco1 | ? | nt | nt | -7.8% | 0.0%
Oc1[nH]c2ccc(Br)cc2c1N=NC(=S)N1CCOCC1 | 0.1% | ? | 0.708µM* | -30.3% | ?
Cc1ccc(S(=O)(=O)N2CCC(c3nnc(-c4cccc(C)c4)o3)CC2)cc1 | -12.6% | 7.94µM* | 5.62µM* | -41.7% | ?
CC/C(=N\NC(N)=O)c1ccc(OC(F)F)cc1 | -8.8% | i | -3.5% | 2.1% | 14.1%
CN(C)CCCNC(=O)/C(=C/c1ccc(-c2ccc([N+](=O)[O-])cc2)o1)NC(=O)c1ccccc1 | -7.8% | i | -36.2% | -15.1% | -24.4%
COc1ccc(NC(=O)C2(C)CCN2Cc2csc3ccccc23)cc1OC (stereo not given) | nt | ? | ? | -18.0% | 2.0%
CCc1ccc(CN(Cc2cn[nH]c2-c2ccc(OC)cc2)C(=O)Nc2ccc(Br)cc2)cc1 | ? | nt | nt | -39.7% | 7.94µM*
COc1ccc2sc(N(CCCN(C)C)C(=O)c3ccc(S(=O)(=O)N4CCCc5ccccc54)cc3)nc2c1 | nt | nt | ? | 11.2µM* | 22.4µM*
O=C(c1cccc(Cl)c1)c1nn(-c2ccccc2)c(=O)cc1C(F)(F)F | ? | ? | 25.1µM* | 8.7% | -9.4%
COc1cccc(C2Nc3ccccc3C(=O)N2Cc2ccccc2)c1 (stereo not given) | nt | i | nt | -5.0% | -0.8%
Cc1ccc(CSC(Nc2ccc(F)cc2)=C(C#N)C#N)cc1 | -10.2% | i | -28.8% | -16.3% | 7.08µM*
S=C(NCCc1ccccc1)N1CCN(Cc2ccc(Cl)c(Cl)c2)CC1 | -6.5% | i | -33.3% | -22.9% | -3.4%
COc1ccc(C=C2CS(=O)(=O)CC(=Cc3ccc(OC)cc3)C2=O)cc1 | nt | ? | nt | -81.6% | 5.01µM*
Cc1cc(C)cc(OCC(=O)Nc2ccncc2)c1 | -10.5% | i | -19.6% | 0.1% | -3.9%
Cc1ccc(-c2nc(-c3ccccn3)no2)cc1 | -17.9% | i | 2µM* | 12.6µM* | -0.8%
CN(C(=O)CNC(=O)c1ccc(Br)o1)C1CCCCC1 | -11.7% | i | 19.8% | 1.4% | 6.9%
O=C(Nc1ccc(N2CCN(c3ccc(C(F)(F)F)cn3)CC2)nc1)c1cccs1 | -2.8% | i | ? | -4.3% | ?
Cc1ccccc1NC(=O)c1ccc([N+](=O)[O-])o1 | -4.8% | i | -16.6% | -34.5% | 15.8µM*
NC(N)=NN=C(c1ccc(F)cc1)c1ccc(C(F)(F)F)cc1 | nt | nt | ? | -109.5% | 10µM*
COc1cc(/C=C2\SC(=S)N(NC(=O)c3cccnc3)C2=O)ccc1O | -11.5% | 31.6µM* | nt | -10.3% | -9.3%
Cc1ccc(C(=O)N2CCOc3ccc(CN4CCN(Cc5ccccn5)CC4)cc3C2)cc1 | nt | i | nt | nt | nt
CCCCNC1C(CC)C(CCC)C(C#N)(C#N)C1(C#N)C#N (stereo not given) | -4.1% | ? | -35.3% | -54.2% | 10µM*
CC(=O)c1ccc(Nc2cc(C)nc3c(C)cc(C)cc23)cc1 | -10.0% | nt | ? | -94.6% | 11.2µM*
Clc1ccc(C(Cn2ccnc2)OCc2ccc(Sc3ccccc3)cc2)c(Cl)c1 (stereo not given) | nt | i | ? | nt | nt

Assay outcomes as filed in PubChem.
